Experimental data published in PubChem BioAssay (NCI).
About 83,000 compounds went through this panel and 20% of them were active in at least one assay; those are over-represented in the sample as a whole.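 Method: cells in 96-well plates; compound added at one concentration; 48 h incubation; percent growth measured; values under 10 scored active.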 Unmarked numbers belong to inactive results. Calls of active or inactive are those of the source.

Tests used:
Assay in all cases: NCI-60 one-dose screen, 48 h (100 = growth as untreated, 0 = no growth, -100 = all killed)
[1] = tested on: BT-549 breast; details: 10 µM unless noted
[2] = tested on: MDA-MB-435 melanoma; details: 10 µM unless noted
[3] = tested on: SW-620 colon; details: 10 µM unless noted
[4] = tested on: HCT-116 colon; details: 10 µM unless noted
[5] = tested on: KM12 colon; details: 10 µM unless noted
[6] = tested on: MCF7 breast; details: 10 µM
[7] = tested on: HCC-2998 colon; details: 10 µM unless noted

SMILES	growth [1]	growth [2]	growth [3]	growth [4]	growth [5]	growth [6]	growth [7]
C1CCN(c2nc(N3CCCCC3)nc(N3CCOCC3)n2)CC1	109%	101%	103%	105%	106%		
CCOc1c(Br)cc(C2C(C(=O)OC)=CN(C)C=C2C(=O)OC)cc1OC	78.1%	47.3%		59%	61.9%	35.9%	-77.5% (active)
COc1cc(C2C3=C(COC3=O)N(CCO)c3cc4c(cc32)OCCO4)cc(OC)c1O (stereo unspecified)	-3.23% (active)	-35.1% (active)	17.2%	12.8%	-15.3% (active)		-10.7% (active)
COc1c(B(O)O)cccc1-c1nc2ccc3n[nH]c(F)c3c2c2c1CCCC2	5.08% (active)	88.3%		43.9%	40.7%	61.5%	116%
CSc1nc2c(c(=O)[nH]1)N=C1c3ccccc3C(=O)C1C(c1ccc(F)cc1)N2 (stereo unspecified)	97.2%	-2.38% (active)		48.4%	41.7%	40.4%	64.9%
Cc1cccc2c(=O)c3c(sc12)c(N1CCNCC1)nc1ccccc13	80%	62.5%		26.9%	51.3%	26.7%	47.5%
COc1cccc(C(=O)Cn2cc(/C=C(\C#N)S(=O)(=O)c3ccccc3)c3ccccc32)c1	103%	113%		83.9%	107%	94.5%	91%
COc1cc(/C=C/C(=O)N2c3ccccc3CC2C)c(OC)c2c1OCO2 (stereo unspecified)	97.7%	85.8%	93.8%	97.2%	93.8%	91.6%	
COc1ccc(C2C3=C(COC3=O)N(CCO)c3cc4c(cc32)CCC4)cc1 (stereo unspecified)	38.4%	0.306% (active)	31.5%	33.5%	21.2%		61.1%
COc1ccc(/C=C2\CCC/C(=C\c3ccc(OC)c(OC)c3)C2=O)cc1OC	13%	-8.1% (active)	-21.7% (active)	-68.3% (active)	-75.2% (active)		-30.1% (active)
Nc1ccc(-n2c(=O)oc3ccc(Cl)cc3c2=O)c(Cl)c1		-5.78% (active)	5.14% (active)	-4.7% (active)	-33.7% (active)	4.1% (active)	10.2%
O=C(Nc1ccc(Cl)cc1F)c1cc(F)ccc1O		0.146% (active)	9.96% (active)	3.99% (active)	0.993% (active)	3.15% (active)	11.7%
CN1CCN(c2nc(Nc3ccc(O)cc3)nc3ccccc23)CC1	70.8%		57.2%	94.6%	65.6%	44.9%	46.1%
COc1nc2c(c(=O)n1C)N=C1c3ccccc3C(=O)C1C(c1ccccc1)N2 (stereo unspecified)	81.1%		88.4%	89.9%	79.3%	88.2%	106%
CC[C@]1(O)C[C@@H]2CN(CCc3c([nH]c4ccccc34)[C@@](C(=O)OC)(c3cc4c(cc3OC)N(C)[C@H]3[C@@](O)(C(=O)OC)[C@H](OC(=O)CCCBr)[C@]5(CC)C=CCN6CC[C@]43[C@@H]65)C2)C1		-36% (active)	22.4%	5.16% (active)	7.23% (active)	12.9%	9.27% (active)
Fc1ccc(Oc2ccc(Nc3ncnc4onc(-c5ccccc5)c34)cc2)cc1	78.6%	103%		99.1%	99.5%	94.5%	105%
O=c1oc2ccc(Cl)cc2c(=O)n1-c1cc(C(F)(F)F)cc(C(F)(F)F)c1		-4.47% (active)	6.78% (active)	-12.7% (active)	-31.5% (active)	2.18% (active)	5.83% (active)
COc1cc(C2C3=C(COC3=O)N(CCO)c3cc4c(cc32)CCC4)cc(OC)c1O (stereo unspecified)	-7.32% (active)	-26.8% (active)		8.94% (active)	-20.6% (active)		-22.4% (active)
CSc1nc2c(c(=O)[nH]1)N=C1c3ccccc3C(=O)C1C(c1ccccc1)N2 (stereo unspecified)	40%		29.8%	21.8%	28.1%	17.3%	53.1%
CCCCCCc1cc2cc(-c3nc4ccccc4[nH]3)c(=Nc3ccccc3C)oc2cc1O	77.3%		29.6%	19.2%	36.4%	17.5%	-78.2% (active)
CCCCCCCCCCOC(=O)c1ccccc1C(=O)OCCCC	114%		102%	84.9%	105%	102%	108%
COc1cc(OC)cc(N2C(=O)N(Cc3ccc(C(C)(C)C)cc3)c3ccccc3S2(=O)=O)c1	99.6%		82.2%	76.2%	82.6%	90.7%	-46% (active)
O=c1oc2ccc(I)cc2c(=O)n1-c1ccc(F)cc1F		1.74% (active)	19.7%	6.72% (active)	3.81% (active)	5.86% (active)	26%
